# Pf apPOL block = Pf-apPOL inhibitors, biochemical, fluorescence. Recombinant Pf-apPOL, molecular beacon fluorescence, 1.5 h. inhibition, % at 10 µM. hit rate 0.25% among 210,000. AID 1794808, 2022
# mHTT-CaM PPI inh = mutant huntingtin-calmodulin interaction inhibitors – biochemical, AlphaScreen, primary screen; AlphaScreen His-mHTT/GST-CaM binding, luminescence; hit rate 3.6% among 190,000; P42858; inhibition, % at 15 µM;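 note: 0% = both proteins with DMSO and 100% = one protein alone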
# * = called active by the depositor; i = inactive; / = no result given. Rows were chosen to be rich in hits. Some 3.5% of all compounds tested hit in one or more screens of this group. Cut-off read from the data, not from the text of the source: active = inhibition above about 50%; inactive = the rest.
SMILES,Pf apPOL block,mHTT-CaM PPI inh
CCCC1CCC2(CCCN2CCOC(=S)Nc2ccccc2)CC1 (stereo unspecified),-7,61*
Cc1ccc(NC2=C([N+](=O)[O-])CS(=O)(=O)C2)cc1,-5,-3
Cc1ccc(F)c(NC(=O)c2cc3n(n2)CCCC3)c1,1,-8
CC1(C)Oc2ccc(Br)cc2C2CC(c3cccs3)=NN21 (stereo unspecified),-3,59*
CCCNC(=O)N1CCc2cn(CCOC)c3cccc(c23)C1,-2,-6
O=C1c2ccccc2-c2onc3c(Br)cc(O)c1c23,-3,58*
CC(=O)N(C)C1=C(N2CCCC2)C(=O)c2ccccc2C1=O,-3,15
COc1ccc(-n2nc(C(=O)NCC(=O)N3CCCC3)c3ccccc3c2=O)cc1OC,-9,2
O=c1cc(O)c2sc(SCCN3CCOCC3)nc2[nH]1,/,5
Cc1cc(Nc2ccc(N(C)C)cc2)c2cc(Cl)ccc2n1,-6,73*
N#Cc1cccc(S(=O)(=O)N2CCC(CN3CCCCC3)CC2)c1,-3,2
CCn1c(NC(=O)c2ccccc2)nc2ccccc21,0,53*
C(=Cc1ccccc1)CN1CCC(Cn2cnc3ccccc32)CC1,-6,12
Cn1cnc2ccc(-c3noc(CCc4c[nH]c5ccccc45)n3)cc21,-3,76*
O=C(NC(Nc1ccc([N+](=O)[O-])cc1)C(Cl)(Cl)Cl)c1cccs1 (stereo unspecified),0,34
CN(C)c1ccc(CNC(=O)C2CCN(Cc3cn(C)c4ccc(Cl)cc34)CC2)cc1,1,47
COc1cc(/C=C2\C(=O)ON=C2C)cc(Br)c1OCc1cccc(F)c1,-3,51*
Cc1ccc(C2=N/C(=C\c3cccc(Br)c3)C(=O)O2)cc1[N+](=O)[O-],6,51*
CC(=O)N(CCC1(c2ccccc2)CCOC(C)(C)C1)Cc1ccc(N(C)C)cc1 (stereo unspecified),-4,75*
CN(C)c1ccc(CN2CCc3c([nH]c4ccccc34)C2)cc1,-40,60*
O=C1CNC(=S)N1CCc1c[nH]c2ccccc12,12,/
COc1ccc(NC(=O)c2csc(-c3ccc(C)n3C)n2)cc1,-3,62*
COc1ccc(OS(=O)(=O)c2sc3ccc(Cl)cc3c2C)cc1,-6,/
O=C(O)/C=C/c1cc(F)ccc1S(=O)(=O)NC1CCCCC1,-2,-2
CCCCc1ccc(-c2csc(N)c2C(N)=O)cc1,-2,21
SMILES,Pf apPOL block,mHTT-CaM PPI inh
O=C1c2c(O)cc(O)cc2OC(c2ccc(O)c(O)c2)C1O (stereo unspecified),0,/
CC(C)(C)c1ccc(C(=O)N2CCCCC2CCN2CCCC2)cc1 (stereo unspecified),-14,1
CCC[C@H]1[C@@H](OC(=O)Oc2ccc([N+](=O)[O-])cc2)CC[C@@]23CCCN2C(=O)CCC[C@@H]13,0,58*
COCc1cc(C)nc2sc3c(-c4ccccc4)onc3c12,0,-5
Cc1nc(SCc2ccccc2)[nH]c(=O)c1CC(=O)O,-16,-7
CSc1nnc2c(n1)OC(/C=C/c1ccco1)Nc1ccccc1-2 (stereo unspecified),0,46
O=C(O)CSCC(=O)NC1CCN(Cc2ccccc2)CC1,0,/
O=C(c1cccc(Cl)c1)N1CCC(n2c(-c3ccco3)nc3cccnc32)C1 (stereo unspecified),4,51*
NS(=O)(=O)c1cccc(NS(=O)(=O)c2ccccc2)c1,18,/
CCC(NS(=O)(=O)c1cc(Cl)ccc1OC)C12CC3CC(CC(C3)C1)C2 (stereo unspecified),-18,-6
Cc1ccc(-c2csc(Nc3ccccc3)n2)cc1,0,61*
O=C1OCCN1C(=O)[C@H]1[C@H](c2ccc(Cl)cc2)C(c2ccc(F)cc2)=NN1c1ccccc1,2,72*
CCOC(=O)Nc1ccc2c(c1)N(C(=O)CNC(C)C)c1ccccc1CC2,-2,-4
COc1ccc(OC)c(NC(=O)c2c(N)sc3c2CCC3)c1,-10,41
Cc1ccc(S(=O)(=O)N=C2C=C(Br)C(=O)C(Br)=C2)cc1,0,45
Cc1n[nH]c(C)c1Sc1ccccc1N=Cc1cc(Br)ccc1O,-2,58*
CCC(C)NC(=O)Cc1cn(C)c2ncccc12 (stereo unspecified),1,-15
COc1ccc(-c2noc(C3CCCN3C(=O)Nc3ccc(C)cc3Cl)n2)cc1 (stereo unspecified),-2,-20
CCOc1c(Br)cc(/C=C2/N=C(c3ccccc3)OC2=O)cc1OC,-7,6
Cc1ccsc1C(=O)N1CCC2(CC1)NC(=O)N(Cc1ccccc1Cl)C2=O,-2,10
O=C1Nc2ccc(Br)cc2/C1=C/c1ccc(Br)cc1,2,35
CCOC(=O)c1cc(-c2csc(CS(=O)(=O)c3ccc(Cl)cc3)n2)on1,-2,/
CC1CCN(C(=O)C2CCN(c3cncnc3N(C)C)CC2)CC1,-4,-2
Cc1cccc(-c2noc(C3CCN(CC(=O)NC4CCCCC4)CC3)n2)c1,-2,-5
CCOc1cc(/C=C2\C(=O)ON=C2C)ccc1OCc1ccccc1,2,15
SMILES,Pf apPOL block,mHTT-CaM PPI inh
CC1C(=O)N(Cc2cn(CC3CCCCC3)nn2)CCS(=O)(=O)N1Cc1ccc(-c2ccncc2)cc1 (stereo unspecified),10,40
OC(COCCC12CC3CC(CC(C3)C1)C2)CN1CCN(Cc2ccccc2)CC1 (stereo unspecified),-1,57*
Cc1nccn1-c1ccc(=O)n(CCNC(=O)Cn2nc(-c3ccc(F)cc3)ccc2=O)n1,-7,-5
O=C(c1cccs1)N1CCC2(CC1)OCCO2,3,/
O=C(NCC1CCCO1)N1CCC(OCc2nc(C3CC3)no2)CC1 (stereo unspecified),-5,-7
O=C1Nc2ccc([N+](=O)[O-])cc2C1(O)N1CCOCC1 (stereo unspecified),-1,2
Cc1onc(-c2c(Cl)cccc2Cl)c1C(=O)Nc1ccc(F)c([N+](=O)[O-])c1,42,63*
COCCNc1nc(SCC(=O)Nc2cccc(C(F)(F)F)c2)nc2ccccc12,-2,67*
CCCCc1ccc(/C=C(\C#N)C(N)=S)s1,/,63*
CCc1ccc(OCC(=O)Nc2ccccc2Cl)cc1,-6,-56
CN(CC(=O)Nc1ccc(C(F)(F)F)cc1)S(=O)(=O)c1ccc(Br)s1,-11,-6
CC(=O)Nc1ccc(S(=O)(=O)N2CCN(Cc3c[nH]c4ccccc34)CC2)cc1,-6,16
OC(COCC(c1ccccc1)c1ccccc1)Cn1cnc2ccccc21 (stereo unspecified),-4,56*
CCN(CC)CCCNC(=O)CC1CCN(C(=O)c2ccc(C)cc2)CC1,-2,6
O=S(=O)(c1ccccc1)c1nc(Cc2ccccc2)oc1N1CCCCCC1,68*,23
Cc1ccc(NC(=O)CN(C)S(=O)(=O)c2ccc3[nH]c4c(c3c2)CCCC4)c(C)c1,-2,47
COc1ccc(S(=O)(=O)NCc2ccc(CNS(=O)(=O)c3ccc(OC)cc3)cc2)cc1,-2,59*
Nc1ccc2cc3ccc(N)cc3nc2c1,/,55*
O=C(NCc1cccnc1-c1ccccc1)c1ccc2c(c1)OCO2,-10,0
COc1ccc(S(=O)(=O)Nc2ccc3c(c2)OCO3)cc1Br,/,24
CCOC(=O)C1CCN(CC(O)COc2ccc(C34CC5CC(CC(C5)C3)C4)cc2)CC1 (stereo unspecified),-2,30
CCOC(=O)C1CCC(CNC(=O)N2CCC(n3c(C)nc4cccnc43)C2)CC1 (stereo unspecified),-2,8
